Data: PubChem BioAssay (NCI)
About 83,000 compounds went through this panel and 20% of them were active in at least one assay; those are over-represented in the sample as a whole.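 Assay: single dose, 48 h. Readout: percent growth (0 = no net growth; negative = cell death). Active: <10.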 Unmarked numbers belong to inactive results. Calls of active or inactive are those of the source.

Tests used:
Assay in all cases: NCI-60 one-dose screen, 48 h (100 = growth as untreated, 0 = no growth, -100 = all killed)
Settings in all cases: 10 µM unless noted
[1] = test system: NCI-H23 lung
[2] = test system: NCI-H226 lung
[3] = test system: NCI-H322M lung
[4] = test system: HOP-62 NSCLC
[5] = test system: NCI-H460 lung
[6] = test system: NCI-H522 lung
[7] = test system: A549/ATCC NSCLC
[8] = test system: 786-0 renal
[9] = test system: COLO 205 colon

Row | SMILES | growth [1] | growth [2] | growth [3] | growth [4] | growth [5] | growth [6] | growth [7] | growth [8] | growth [9]
1 | CN(C)CCN(C)c1ccc2ncc(C#Cc3cncc(C(=O)Nc4ccc(CN5CCN(C)CC5)c(C(F)(F)F)c4)c3)n2n1 | -66.4% (active) | 64.3% | 89% | 33.6% | -76% (active) | 97% | -40.5% (active) | 90.9% | 25.1%
2 | CCCn1cnc2c(c1=N)C(c1ccc(Cl)cc1)c1sc3c(CC)cccc3c1O2 (stereo unspecified) | 19.2% | 57.7% | 45.8% | 31.1% | 7.5% (active) | -25.7% (active) | 30.4% | 30% | -14.3% (active)
3 | Cc1cc(-c2ccc(Cl)cc2)n(Cc2nnc(SCC(=O)Nc3ccc(S(N)(=O)=O)cc3)n2C2CCCCC2)n1 | 99.4% | 93.5% | 97.2% | 114% | 105% | 99.8% | 98.4% | 108% | 116%
4 | O=C(CCn1c[n+](CC(=O)c2ccc(F)cc2)c2ccccc21)Nc1cccc2cccnc12 | 83.4% | 78.1% | 93.9% | 85.7% | 88.3% | 67.5% | 102% | 102% | 55.7%
5 | O=S(=O)(Nc1cccc2ccccc12)c1ccc(-c2cnc(C3CC3)o2)cc1 | 23.2% | 64.6% | 40.4% | 39.3% | 11.2% | 21.9% | 27.2% | 50.2% | 9.76% (active)
6 | C[C@@H]1C[C@H]2C(=O)O[C@@H](C)C(NC(=O)[C@H](Cc3cc(F)cc(F)c3)NC(=O)Nc3ccc(C4CC4)cc3F)C(=O)N3CCC[C@H]3C(=O)N3CCCC[C@H]3C(=O)N[C@@H](CO)C(=O)N2C1 (stereo partly specified) | 34% | -5.28% (active) | 48.3% | 33.3% | 14.4% | 13.2% | 25.7% | 40.4% | -38.3% (active)
7 | CCOC(=O)c1c(Nc2ccccc2)nn2c(-c3ccccc3)ccnc12 | 86.2% | 85.3% | 94.2% | 101% | 97.9% | 87.9% | 92.4% | 86.6% | 99.5%
8 | O=c1c2ccccc2nc(COc2ccccc2)n1NS(=O)(=O)c1ccc(Cl)cc1 | 82.8% | 83% | 82.9% | 75% | 96.1% | 69.4% | 86% | 107% | 95%
9 | COc1ccc(-n2c(SCc3nnc(NC(=O)c4ccc(Br)cc4)s3)nc3cc(OC)c(OC)cc3c2=O)cc1 | 92.5% | 74% | 85.5% | 92.3% | 93.5% | 89.2% | 102% | 105% | 104%
10 | NC(=O)c1cccc(C#CCNC[C@H]2C[C@@H](n3ccc4c(Cl)ncnc43)[C@H](O)[C@@H]2O)c1 | 99% | 99.1% | 94.2% | 106% | 113% | 97.3% | 101% | 101% | 116%
11 | COc1ccc([C@@H]2[C@@H](O)C(=O)N2c2cc(OC)c(OC)c(OC)c2)cc1F | 15.9% | 36.9% | 52.4% | 28.3% | 2.68% (active) | -49.6% (active) | 20.2% | 10% | -79.8% (active)
12 | CCN1CCN(C(=O)[C@]23CCC(C)(C)C[C@H]2C2=CC[C@@H]4[C@@]5(C)Cc6c([nH]c7ccccc67)C(C)(C)[C@@H]5CC[C@@]4(C)[C@]2(C)CC3)CC1 | 87.7% | 84.4% | 89.1% | 110% | 76.5% | 90.5% | 59.7% | 94.2% | 102%
13 | Cc1cc(C)cc(C(=O)Nc2cccc(C#Cc3cccc4[nH]nc(N)c34)c2)c1 | 76.6% | 67.3% | 88.4% | 67% | 50.7% | 23.6% | 54.8% | 89.9% | 77.9%
14 | Cc1ccc2sc3c(c2c1)OC(N)=C(C#N)C3c1ccc(Cl)cc1 (stereo unspecified) | 86.2% | 68% | 99% | 79.6% | 56.2% | 58.2% | 96.9% | 102% | 96.7%
15 | Cc1ccc2c(c1)C(=O)/C(=C/c1cccc(F)c1)S2 | 101% | 88.5% | 98.2% | 109% | 105% | 93.2% | 107% | 103% | 112%
16 | CC[C@H](CO)Nc1ccc2ncc(C#Cc3cncc(C(=O)Nc4ccc(CN5CCN(C)CC5)c(C(F)(F)F)c4)c3)n2n1 | -80.8% (active) | -25.7% (active) | -16.6% (active) | -45% (active) | -93% (active) | -75.8% (active) | -0.341% (active) | -97.2% (active) | -92.5% (active)
17 | COc1cc2oc(-c3cccc(C(=O)N[C@@H](CC(C)C)C(=O)OC(C)(C)C)c3)cc(=O)c2c(OC)c1OC | 60.6% | 72.6% | 90.4% | 43.4% | 37.8% | 83.1% | 76% | 67.9% | 92.8%
18 | CCOC(=O)c1c(Nc2ccccc2)nn2c(-c3ccc(Cl)cc3)ccnc12 | 73.4% | 58.6% | 86.5% | 56.7% | 44.1% | 79.7% | 70.4% | 64.7% | 82.1%
19 | NC(N)=Nc1ccc(Nc2cccc(Oc3ccc(Cl)c(C(F)(F)F)c3)c2)cn1 | 32% | 36.5% | 52.9% | 17.4% | -71.3% (active) | 18% | 19.9% | 54.3% | -48.7% (active)
20 | COc1ccc(CCN2C(=O)CSC2=S)cc1 | 103% | 115% | 99.4% | 104% | 103% | 69.3% | 102% | 87.3% | 117%
21 | COc1cccc2cc(-c3cc4ccccc4[nH]3)/c(=N\NC(=O)c3ccc(Cl)cc3)oc12 | 44.6% | 44% | 41.5% | 31.3% | 18.4% | 18.7% | 39.8% | 48.5% | 62.1%
22 | NC(N)=Nc1ccc(Oc2cccc(Nc3ccc(Cl)cc3)c2)cn1 | 29.1% | 29.6% | -3.11% (active) | -21.3% (active) | -72.6% (active) | -30.1% (active) | 24.8% | 35.4% | -64.4% (active)
23 | COc1cc(-c2nc(SC(C)C)n(C(C)C)c(=O)c2C#N)ccc1OCc1ccccc1 | 85% | 87.4% | 64.9% | 79% | 21% | 84% | 36.7% | 34.4% | 34.5%
24 | Cc1ccc(NC(=O)N[C@@H](Cc2cc(F)cc(F)c2)C(=O)NC2C(=O)N3C[C@H](O)C[C@H]3C(=O)N3CCCC[C@H]3C(=O)N[C@@H](CO)C(=O)N3C[C@H](C)C[C@H]3C(=O)O[C@H]2C)c(F)c1 (stereo partly specified) | 28.2% | 8.45% (active) | 70.7% | 48.3% | 37.3% | 26.9% | 73.4% | 93.6% | -11.9% (active)
25 | COc1cccc2c1CN(C(=O)c1ccc(O)c(C(=O)N3Cc4ccc(OCCC[P+](c5ccccc5)(c5ccccc5)c5ccccc5)cc4C3)c1)C2 | 75.4% | 86.9% | 99.1% | 102% | 61.4% | 78% | 101% | 103% | 54%
26 | COc1ccc(C(=O)Nc2ncc(Cc3ccccc3Cl)s2)cc1 | 17.9% | 31.7% | 54.3% | 39.2% | 2.79% (active) | – | 24.3% | 28.9% | -48.3% (active)
27 | COc1ccc(NCc2cn(-c3ccc(C(=O)O)cc3)nc2-c2cc(C(F)(F)F)cc(C(F)(F)F)c2)cc1 | 104% | 107% | 94% | 104% | 93.6% | 94.4% | 87.7% | 102% | 110%
28 | O=C(c1ccc(O)c(C(=O)N2Cc3ccc(OCCC[P+](c4ccccc4)(c4ccccc4)c4ccccc4)cc3C2)c1)N1Cc2cccc(F)c2C1 | 87.3% | 92.3% | 94.3% | 102% | 69.7% | 72.9% | 99.8% | 98.5% | 52.3%
